{"source": "ChEMBL document CHEMBL3988442", "about": "“University of Dundee, Small-Polar-MMV Screening Library” (2021)", "key": {"[1]": {"target": "T1, Aspartate--tRNA(Asp/Asn) ligase (Mycobacterium tuberculosis (strain ATCC 25618 / H37Rv)) (UniProt P9WFW3)", "T1 sequence (whole entry)": "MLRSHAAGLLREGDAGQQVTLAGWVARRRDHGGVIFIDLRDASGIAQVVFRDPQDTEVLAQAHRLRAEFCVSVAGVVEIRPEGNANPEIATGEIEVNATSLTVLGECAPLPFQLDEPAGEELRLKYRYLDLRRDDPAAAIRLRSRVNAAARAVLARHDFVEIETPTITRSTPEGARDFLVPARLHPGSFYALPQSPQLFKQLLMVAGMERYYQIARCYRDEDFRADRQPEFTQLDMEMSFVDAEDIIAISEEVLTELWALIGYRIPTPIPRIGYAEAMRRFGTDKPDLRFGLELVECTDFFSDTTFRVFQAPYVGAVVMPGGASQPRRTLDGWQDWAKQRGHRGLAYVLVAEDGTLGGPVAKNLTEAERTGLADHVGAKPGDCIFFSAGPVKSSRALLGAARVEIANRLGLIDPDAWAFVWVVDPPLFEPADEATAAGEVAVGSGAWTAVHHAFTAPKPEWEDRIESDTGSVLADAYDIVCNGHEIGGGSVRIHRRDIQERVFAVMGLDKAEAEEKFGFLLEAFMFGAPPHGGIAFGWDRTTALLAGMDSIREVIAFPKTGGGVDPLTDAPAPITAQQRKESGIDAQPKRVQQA", "experiment": "Assay for Asp RNA synthetase-1 from Mycobacterium tuberculosis", "type": "functional", "parameters": "scale not given: direction of the effect not stated beside the values", "details": "30 µM"}, "[2]": {"target": "Shiga toxin 2 (Escherichia coli O157:H7) (UniProt P09385+P09386)", "experiment": "E. coli 0.157:H7 Shiga Toxin SOP - stx2 screening assay", "type": "functional", "parameters": "scale not given: direction of the effect not stated beside the values", "details": "30 µM"}}}
{"smiles": "COCC(=O)NCc1cc(=O)n2c(n1)CN(Cc1ccsc1)CCC2", "values": [{"measurement": "Percent Effect", "setting": "[1]", "value": 5.55, "unit": "%"}, {"measurement": "Percent Effect", "setting": "[2]", "value": 10, "unit": "%"}]}
{"smiles": "CC(NC(=O)NCCNc1ncccn1)c1cccs1", "note": "(centres undefined)", "values": [{"measurement": "Percent Effect", "setting": "[1]", "value": -2.58, "unit": "%"}, {"measurement": "Percent Effect", "setting": "[2]", "value": -27.7, "unit": "%"}]}
{"smiles": "Cc1ccc(C(N)c2cccc(S(C)(=O)=O)c2)cc1", "note": "(centres undefined)", "values": [{"measurement": "Percent Effect", "setting": "[1]", "value": -0.691, "unit": "%"}, {"measurement": "Percent Effect", "setting": "[2]", "value": -0.145, "unit": "%"}]}
{"smiles": "Cc1nc(CN(C)C2CCN(Cc3ccc4c(c3)OCCO4)C2)no1", "note": "(centres undefined)", "values": [{"measurement": "Percent Effect", "setting": "[1]", "value": -4.04, "unit": "%"}, {"measurement": "Percent Effect", "setting": "[2]", "value": 5.87, "unit": "%"}]}
{"smiles": "CC(=O)N1CCn2c(COCc3csc(C)n3)cnc2C1C", "note": "(centres undefined)", "values": [{"measurement": "Percent Effect", "setting": "[1]", "value": -3.29, "unit": "%"}, {"measurement": "Percent Effect", "setting": "[2]", "value": -18.6, "unit": "%"}]}
{"smiles": "OC(COCc1ccc(Cl)cc1)CN1CCC(c2ccn[nH]2)CC1", "note": "(centres undefined)", "values": [{"measurement": "Percent Effect", "setting": "[1]", "value": -1.57, "unit": "%"}, {"measurement": "Percent Effect", "setting": "[2]", "value": -33, "unit": "%"}]}
{"smiles": "CC(C)c1nnc2n1CCN(C(=O)CN1CCc3sccc3C1)C2", "values": [{"measurement": "Percent Effect", "setting": "[1]", "value": -0.1, "unit": "%"}, {"measurement": "Percent Effect", "setting": "[2]", "value": -16.2, "unit": "%"}]}
{"smiles": "CN(C)C(=O)COC[C@]12COC[C@H]1CN(CC1CCC1)C2", "values": [{"measurement": "Percent Effect", "setting": "[1]", "value": -8.17, "unit": "%"}, {"measurement": "Percent Effect", "setting": "[2]", "value": -9.5, "unit": "%"}]}
{"smiles": "COc1cccc2c1OCC(C(=O)N(C)CCCc1cnn(C)c1)C2", "note": "(centres undefined)", "values": [{"measurement": "Percent Effect", "setting": "[1]", "value": 9.43, "unit": "%"}, {"measurement": "Percent Effect", "setting": "[2]", "value": -7.98, "unit": "%"}]}
{"smiles": "CCn1cnnc1CNC(=O)N1CCCN(C(C)=O)CC1", "values": [{"measurement": "Percent Effect", "setting": "[1]", "value": -0.98, "unit": "%"}, {"measurement": "Percent Effect", "setting": "[2]", "value": 25.6, "unit": "%"}]}
{"smiles": "O=C(Nc1ccc(F)cc1F)Nc1c[nH]c(=O)[nH]c1=O", "values": [{"measurement": "Percent Effect", "setting": "[1]", "value": 1.82, "unit": "%"}, {"measurement": "Percent Effect", "setting": "[2]", "value": -4.74, "unit": "%"}]}
{"smiles": "Cc1cccc(C(=O)NC2CCN(c3cnn(C)c3)C2=O)n1", "note": "(centres undefined)", "values": [{"measurement": "Percent Effect", "setting": "[1]", "value": 2.04, "unit": "%"}, {"measurement": "Percent Effect", "setting": "[2]", "value": -29.9, "unit": "%"}]}
{"smiles": "CC(CNCc1ccc(Cl)c(Cl)c1)Oc1ccccn1", "note": "(centres undefined)", "values": [{"measurement": "Percent Effect", "setting": "[1]", "value": -0.523, "unit": "%"}, {"measurement": "Percent Effect", "setting": "[2]", "value": -59.8, "unit": "%"}]}
{"smiles": "CC(=O)c1cccc(NC(=O)Cn2cc(I)cn2)c1", "values": [{"measurement": "Percent Effect", "setting": "[1]", "value": 6.41, "unit": "%"}, {"measurement": "Percent Effect", "setting": "[2]", "value": -55.6, "unit": "%"}]}
{"smiles": "CN(Cc1cn2c(n1)CN(C(=O)CC1CC1)CC2)Cc1ccco1", "values": [{"measurement": "Percent Effect", "setting": "[1]", "value": -0.868, "unit": "%"}, {"measurement": "Percent Effect", "setting": "[2]", "value": -5.93, "unit": "%"}]}
{"smiles": "CN(C)[C@@H]1CCN(C(=O)c2ccsc2)[C@H]1Cc1cnn(C)c1", "values": [{"measurement": "Percent Effect", "setting": "[1]", "value": -0.691, "unit": "%"}, {"measurement": "Percent Effect", "setting": "[2]", "value": -4.3, "unit": "%"}]}
{"smiles": "CCc1noc(CNc2ccc(F)cc2OCC2CC2)n1", "values": [{"measurement": "Percent Effect", "setting": "[1]", "value": 1.97, "unit": "%"}, {"measurement": "Percent Effect", "setting": "[2]", "value": 0.5, "unit": "%"}]}
